Experimental findings from PubChem BioAssay AID672 (University of Pittsburgh Molecular Library Screening Center, 2007) are described below.

The nature of the test: redox cycling hydrogen peroxide production, dose response, artefact control, biochemical, probe assessment (AID 672). The settings on record: Redox cycling H2O2 generation, DTT, phenol red/HRP.

The list shows a part of the results. Active and inactive are the calls of the source. The rule behind the calls is not given here.

Take `CCc1ccc(NC(=O)CSc2nc3ccccc3c(=O)n2CCN2CCOCC2)cc1`: the EC50 – broadly, the concentration needed to bring the measured effect to its halfway point – is > 50 µM (inactive).
